hcDAF-12 act: activators of H. contortus DAF-12 nuclear receptor; HEK293 hcDAF-12 lit1-tk-luc reporter, luminescence; 0% DMSO, 100% Δ7-dafachronic acid; activation, % at 6.8 µM; 1.4% of 370,000 active; AID 652067;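 active = activation above the mean of all tested compounds plus 3 SD, cut at about 5.5% in these data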;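 also: 100% = response to 3 µM Δ7-dafachronic acid high control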
DAX1 inh-1: NR0B1 (DAX1) inhibition; HEK293 Gal4-DAX1 luciferase reporter, luminescence; 0.99% of 340,000 active; P51843; inhibition, % at 6.75 µM;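 active = inhibition above the mean over all tested compounds plus 3 SD, cut at about 4.2% in these data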;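 also: 0% = DAX1-transfected cells with DMSO and 100% = empty-vector control cells with DMSO; inhibition shows as a rise in luminescence from relieved DAX1 repression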
Target sequence (P51843 207-470 limits assumed): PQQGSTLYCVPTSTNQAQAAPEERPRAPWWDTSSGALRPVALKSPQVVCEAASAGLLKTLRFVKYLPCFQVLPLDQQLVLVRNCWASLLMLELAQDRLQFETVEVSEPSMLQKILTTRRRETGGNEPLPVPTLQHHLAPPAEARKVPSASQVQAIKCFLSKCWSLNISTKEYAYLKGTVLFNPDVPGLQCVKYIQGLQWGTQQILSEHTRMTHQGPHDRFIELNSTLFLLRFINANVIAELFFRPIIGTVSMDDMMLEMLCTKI
DAX1 inh-2: inhibitors of DAX1 repression of SF-1 activated StAR promoter | inhibition, % at 6.8 µM | AID 652010 | 1.1% of 370,000 active | HEK293T StAR-luciferase reporter, SF-1/DAX-1 repression relief;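 active = inhibition above the mean over all tested compounds plus 3 SD, cut at about 3.6% in these data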;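 also: 0% = DAX-1 cells with DMSO and 100% = cells lacking DAX-1 with DMSO; higher inhibition means more luminescence from relief of DAX-1 repression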
ssDAF-12 act: S. stercoralis DAF-12 activation, primary screen; activation, % at 6.8 µM; AID 652126; HEK293 ssDAF-12/GRIP1 lit1-tk-luc reporter, luminescence; % of 3 µM dafachronic acid response; 1% of 370,000 active;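 active = activation above the mean over all tested compounds plus 3 SD, cut at about 0.9% in these data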;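 also: 0% = DMSO-only wells and 100% = 3 µM delta7-dafachronic acid wells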
hgDAF12 agonist: hgDAF-12 agonism, primary luciferase screen; HEK293 GAL4-hgDAF12 UAS-luciferase reporter, agonist luminescence; normalized to butyrate control; activation, % at 6.8 µM; 1.8% of 370,000 active; AID 687014;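 active = activation above a cutoff set at the mean of all screened compounds plus 3 SD, cut at about 10% in these data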;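 also: 0% = DMSO wells and 100% = sodium butyrate wells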
* = called active by the depositor; / = no result given. In the library only some 4.1% were active in any assay of this set; here they are far more common.

SMILES	hcDAF-12 act	DAX1 inh-1	DAX1 inh-2	ssDAF-12 act	hgDAF12 agonist
COc1ccccc1/C=N/NC(=O)c1ccc2c(c1)OCO2	0	4.3*	0	-1	4
COc1ccc(CCNC2CC(=O)N(CCc3ccccc3)C2=O)cc1 (stereo unspecified)	-1	4.5*	0	-2	-2
Nc1ccccc1C(=O)N/N=C1/C2CN3CCN(C2)CC1(Cc1ccccc1)C3	2	4.5*	2	0	8
CCOC(=O)C1CCN(c2cc(=O)n(-c3ccccc3Cl)c(=O)[nH]2)CC1	0	4.2*	0	-2	-2
COC(=O)[C@]12C[C@H](CC(=O)NCc3ccc(OC)c(OC)c3)C(=O)N(Cc3ccco3)C1=C[C@H](C(C)(C)C)O[C@@H]2C	-1	/	0	-1	0
CCn1c(Cc2cccs2)nnc1SCC(=O)c1ccc(Cl)cc1	-3	/	1	0	-1
CCOC(=O)N1CCN(C(=O)c2cc(-c3ccc(OCC)cc3)nc3ccccc23)CC1	1	-2	-1	-1	12*
O=C(Nc1ccc2c(c1)OCO2)c1ccc(=O)[nH]n1	1	-1	2	-1	3
COC(=O)c1cc(-c2cc(Cl)ccc2OC)c(=O)n2c1CCC2	-3	/	0	-1	-4
CCCN1C(=O)c2ccc(C(=O)Nc3nccs3)cc2C1=O	-1	0	0	-2	0
CC(=O)Oc1ccc2c(=O)c(Oc3ccccc3[N+](=O)[O-])coc2c1	-1	0	-1	-2	-4
O=C(CSc1nnc(-c2ccc(Cl)cc2)n1-c1ccccc1)Nc1ccc(Oc2ccccc2)cc1	-1	/	-1	-1	0
COC(=O)c1cnn(-c2ccccc2)c1C(OC)OC	0	4.5*	0	-1	1
COc1cccc(NC(=O)COC(=O)c2nc3nccc(C)n3n2)c1	-1	1	0	-2	3
Cc1ccccc1NC(=O)N(C)[C@H]1C[C@H]2c3[nH]c4c(-c5ccc6c(c5)OCO6)cccc4c3CCN2C(=O)[C@H]1[C@H](C)O	-1	/	0	-1	1
Cc1ccccc1NC(=O)CSc1nnc(-c2cc(-c3ccccc3)n[nH]2)n1N	0	/	-3	-2	4
COC(=O)c1cn(Cc2cccnc2)c(=O)c2ccccc12	-2	-1	0	0.9*	-1
Cc1ccn(CCC(=O)N2CCc3ccccc32)n1	1	1	4.1*	0	0
O=C(CN1CCN(c2ccc([N+](=O)[O-])cc2)CC1)Nc1nccs1	-2	1	-1	-2	-5
Cc1cccc(NC(=O)NCCN2C(=O)C3C4C=CC(C4)C3C2=O)c1 (stereo unspecified)	0	3	1	-1	11*
COc1cc(Cl)c(C)cc1NC(=O)c1cccc(OC)c1OC	0	0	1	-1	11*
CCc1ccn2cc(-c3ccc4c(c3)OCO4)nc2c1	1	/	0	-2	-3
CCN(CC)C(=O)CSc1nnc(-c2cccs2)o1	-2	/	2	-1	6
COc1ccc(C(=O)Nc2nnc([C@@H]3C[C@H](O)[C@@H](CO)O3)s2)cc1	0	/	1	0	0
COc1cccc(C2c3c(ncn(-c4ccccc4)c3=N)Oc3ccc4ccccc4c32)c1 (stereo unspecified)	0	/	/	-1	4
SMILES	hcDAF-12 act	DAX1 inh-1	DAX1 inh-2	ssDAF-12 act	hgDAF12 agonist
Oc1ccccc1-c1nnc(SCCN2CCOCC2)n1Cc1ccccc1	6.9*	0	0	1.1*	0
Cc1ccc2[nH]c(=O)c(C3C(C#N)=C(N)Oc4c3ccc3cccnc43)cc2c1 (stereo unspecified)	3	1	1	1.1*	5
O=C(Nc1nccs1)c1ccc([N+](=O)[O-])cc1	5	1	0	1.2*	6
CCN(CC)c1ccc2cc(C(C)=O)c(=O)oc2c1	-2	-1	0	-1	1
COC(=O)[C@H](C(C)C)N1CCc2nnn(CC3CCCCC3)c2-c2cc(F)ccc2S1(=O)=O	-2	/	-1	-1	1
Cc1ccc2oc(C(=O)N(C)Cc3ccc(C)o3)c(C)c2c1	-3	0	0	-1	2
COC(=O)[C@H]1C[C@@]2(N3CCCC3)c3ccccc3N[C@H]2N1S(=O)(=O)c1ccc([N+](=O)[O-])cc1	0	/	0	-1	3
CC(C)OC(=O)CSc1nnc(-c2ccc(C(C)(C)C)cc2)n1N	0	5.0*	1	-1	3
CC(C)(C)CN1CCN(Cc2cc3ccccc3[nH]2)CC1CCO (stereo unspecified)	6.3*	0	0	0	2
Cc1noc(C(=O)Nc2ccc(F)cc2F)c1Cl	0	4.2*	0	0	3
Cc1ccc(CN2CCCCC(NC(=O)c3c(F)cccc3F)C2=O)cc1 (stereo unspecified)	-2	/	-1	-1	1
COc1cccc(NC(=O)c2ccccc2Br)c1	1	2	1	-1	11*
Cc1ccnc(NC(=O)c2cc3ccccc3o2)c1	4	-3	2	-1	0
O=C(Nc1nc2c(Cl)ccc(Cl)c2s1)c1ccco1	5.6*	2	0	0	1
C[C@@H]1COc2cc(Br)ccc2S(=O)(=O)N1Cc1cn(Cc2ccc(Br)cc2)nn1	0	/	0	-2	-2
COc1cccc(/C=C2\SC(=S)N(CCC(=O)NNC(=O)c3ccccc3OC)C2=O)c1	5	0	0	1.0*	2
Cc1ccsc1C(=O)NNC(=S)NC1CCCCC1	0	1	4.1*	0	4
CCc1ccc2nc(NC(=O)Cn3cnc4ccccc4c3=O)sc2c1	3	3	1	1.2*	5
CCCCn1cnc2c(oc3ccccc32)c1=O	0	1	1	0	12*
O=S1(=O)CC(N2CCC(c3ccccc3)CC2)CN1Cc1cn(Cc2ccc(C(F)(F)F)cc2)nn1 (stereo unspecified)	-1	/	-1	-1	-2
O=C(O)CCC(=O)N1CCN(c2ccc(C(=O)c3ccc(F)cc3)cc2)CC1	-1	-1	-1	-1	3
COc1ccc(CCNC(=O)CC(Cc2ccccc2)C(=O)O)cc1OC (stereo unspecified)	-2	1	2	-1	-3
Cc1nc(Nc2ccc(Cl)cc2)c2oc3ccccc3c2n1	1	-1	0	-1	-1
COc1ccc(/C=C2\SC(=O)N(CC(=O)NN3CCN(C)CC3)C2=O)cc1OC	0	4.7*	0	-1	-1
COc1ccc(Cc2nc3ccc(C(=O)NCCSC)cc3o2)cc1	2	1	0	-1	7
O=C(NCCc1ccccc1)OCc1cn(Cc2ccc(F)c(F)c2)nn1	3	/	1	-1	2
O=C(C1CCCN1S(=O)(=O)c1ccc(F)cc1)N1CCc2ccccc2C1 (stereo unspecified)	-2	/	-1	-1	-4
Cc1nn(C)cc1/C=C/C(=O)c1cccs1	1	5.2*	1	0	12*
Cc1ccc(C)c(C2=CSC3=NCCN23)c1	6.2*	0	-1	0	1

Bioassay records as filed in PubChem BioAssay.
